Assay results from the supplement of paper PMC6555819.

What was measured:
Assay in all cases: PBM binding z-score (relative to random genomic background probes); higher = stronger binding; sequences stand for … in GC…GCGATTGACAGCGTAGAATGAAGG
[1] = test system: LXRa:RXRa (NR concentration 270 nM, RXRa partner concentration 90 nM)
Outline: (§1)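 Binding z-scores were set against random background probes. The data came from custom Agilent 4×180K protein-binding microarrays carrying double-stranded probes with 34-nt variable regions, incubated 1 h with ligand-free nuclear receptor dimers. Partner-specific antibodies detected binding, and scanned fluorescence was regression-normalized.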

[2] = test system: LXRa homodimer (NR concentration 270 nM)
Outline: as §1

[3] = test system: LXRb homodimer (NR concentration 270 nM)
Outline: as §1

[4] = test system: PPARg:RXRa (NR concentration 180 nM, RXRa partner concentration 90 nM)
Outline: as §1

[5] = test system: PPARg:RXRa 270nM:90nM, anti-RXR (NR concentration 270 nM, RXRa partner concentration 90 nM)
Outline: as §1

[6] = test system: PPARg:RXRa 30nM:10nM, anti-RXR (NR concentration 30 nM, RXRa partner concentration 10 nM)
Outline: as §1

[7] = test system: PPARg:RXRa 90nM:30nM, anti-RXR (NR concentration 90 nM, RXRa partner concentration 30 nM)
Outline: as §1

[8] = test system: PPARg:RXRa DBDmut IVT, anti-RXR (DBD mutation: RXRa K156A/R161A, NR concentration 270 nM, RXRa partner concentration 90 nM)
Outline: as §1

[9] = test system: PPARg:RXRa IVT, anti-PPARg (NR concentration 270 nM, RXRa partner concentration 90 nM)
Outline: as §1

[10] = test system: PPARg DBDmut:RXRa IVT, anti-PPARg (DBD mutation: PPARg1 K132A/R137A, NR concentration 270 nM, RXRa partner concentration 90 nM)
Outline: as §1

[11] = test system: PPARg DBDmut IVT, anti-PPARg (DBD mutation: PPARg1 K132A/R137A, NR concentration 270 nM)
Outline: as §1

[12] = test system: PPARg homodimer (NR concentration 180 nM)
Outline: as §1

[13] = test system: PXR:RXRa (NR concentration 270 nM, RXRa partner concentration 90 nM)
Outline: as §1

[14] = test system: PXR homodimer (NR concentration 270 nM)
Outline: as §1

[15] = test system: RARa:RXR (NR concentration 270 nM, RXRa partner concentration 90 nM)
Outline: as §1

[16] = test system: RARa homodimer (NR concentration 270 nM)
Outline: as §1

[17] = test system: RARb:RXRa (NR concentration 270 nM, RXRa partner concentration 90 nM)
Outline: as §1

[18] = test system: RARb homodimer (NR concentration 270 nM)
Outline: as §1

[19] = test system: PPARa:RXRa (NR concentration 270 nM, RXRa partner concentration 90 nM)
Outline: as §1

| Sequence | PBM binding z-score [1] | PBM binding z-score [2] | PBM binding z-score [3] | PBM binding z-score [4] | PBM binding z-score [5] | PBM binding z-score [6] | PBM binding z-score [7] | PBM binding z-score [8] | PBM binding z-score [9] | PBM binding z-score [10] | PBM binding z-score [11] | PBM binding z-score [12] | PBM binding z-score [13] | PBM binding z-score [14] | PBM binding z-score [15] | PBM binding z-score [16] | PBM binding z-score [17] | PBM binding z-score [18] | PBM binding z-score [19] |
| --- | --- | --- | --- | --- | --- | --- | --- | --- | --- | --- | --- | --- | --- | --- | --- | --- | --- | --- | --- |
| CGAACTAGGTCACCCAGGACAGTGAATACATTGA | 2.03 | 0.478 | -0.274 | 8.33 | 6.66 | 4.23 | 6.12 | 8.48 | 8.55 | 3.12 | 2.38 | 2.12 | 1.88 | 1.13 | 2.54 | 1.21 | 4.25 | 3.34 |  |
| AGAATGAGGTCAAGATCAGGGAAACAGAATACAT | 5.9 | 0.974 | 1.7 | 7.59 | 6.96 | 4.75 | 6.74 | 5.82 | 6.55 | 2.94 | 2.9 | 3.03 | 4.67 | 1.43 | 5.28 | 1.39 | 5.21 | 3.8 |  |
| CGTCCGAGGTCATAGGAGGTCAGTGAAGACAGAT | 7.86 | 5.54 | 1.19 | 6.96 | 6.5 | 2.81 | 5.53 | 3.62 | 4.71 | 1.87 | 0.417 | 5.49 | 7.21 | 6.7 | 6.7 | 2.36 | 5.36 | 5.04 |  |
| CGTCCAAGGTTAAGGTCAGTGAAAGAGACTCGAA | 3.28 | 0.367 | -0.224 | 2.06 | 2.6 | 0.541 | 1.49 | 1.47 | 2.04 | -0.847 | -0.494 | 3.1 | 2.73 | 1.01 | 3.56 | 0.781 | 4.16 | 3.58 |  |
| AATACAGGGTCACGAGGCCAGAGTAGGTACGAAT | 6 | 1.22 | 0.897 | 8.68 | 7.43 | 4.39 | 6.65 | 3.9 | 5.74 | 2.21 | 2.16 | 3.03 | 4.43 | 0.257 | 5.27 | 1.39 | 5.07 | 4.14 |  |
| CCGACTGGGGCAAGGTCACCATAACGCACAGCCA | 2.82 | 0.471 | -0.792 | 4.78 | 4.63 | 2.12 | 3.78 | 3.03 | 4.62 | 0.00337 | -0.825 | 2.64 | 3.25 | 0.544 | 3.76 | 0.752 | 4.25 | 4.23 |  |
| TGTATGAGGTTAAAGATCAGGGAACGTGGCGTCG | 3.09 | 0.262 | 1.41 | 4.1 | 5.21 | 3 | 4.93 | 0.702 | 1.99 | 0.959 | 0.628 | 1.78 | 2.38 | 0.249 | 3.55 | 1.35 | 2.49 | 1.35 |  |
| AAAACAGGGTCATCGTAGGCCAGAGTACGCACAG | 6.26 | 0.569 | 1.32 | 7.65 | 6.86 | 4.1 | 5.89 | 4.38 | 5.24 | 4.19 | 2.83 | 6.6 | 5.51 | 0.625 | 5.95 | 0.959 | 4.44 | 3.68 |  |
| ACGCGGAGGACAAAGGTCAGAGCTACGCCAGTGA | 4.13 | 1.02 | 0.25 | 7.04 | 6.29 | 4.31 | 6.15 | 0.442 | 3.08 | -0.183 | -0.911 | 2.67 | 3.88 | 0.273 | 5.05 | 0.759 | 4.48 | 4.11 |  |
| ATATGTAGGTTAGGGTCAGTCAGAAAGTAGGGAA | 2.82 | 0.758 | 1.69 | 6.72 | 5.54 | 3.24 | 4.97 | 6.27 | 6.71 |  | 1.66 | 2.59 | 2.64 | 1.6 | 3.41 | 2.63 | 3.22 | 3.34 | 4.61 |
| CGTCAAAGATCAAGGTAACGTAACAGAAAGCAGC | -0.053 | -0.313 | -0.677 | 0.887 | 1.09 | 0.0515 | 0.332 | 0.519 | 0.642 | 0.647 | 0.471 | 0.374 | 0.00649 | -0.253 | 0.485 | 0.251 | 0.252 | -0.124 |  |
| ATCGAAAGGTCCACGAGGTGAGTATACACCGTTT | 0.186 | -0.0739 | -0.26 | 0.818 | 0.448 | 0.0544 | 0.533 | 0.0323 | 0.791 | 0.466 | 0.248 | 0.167 | 0.264 | -0.268 | 0.714 | 0.24 | 1.66 | 1.2 |  |
| CAAAATAGGTCACGAAAGGTCAAAGTCGAATGAC | 8.64 | 8.09 | 3.59 | 10.4 | 8.59 | 7.39 | 8.59 | 7.95 | 8.54 | 5.84 | 4.87 | 10.7 |  | 3.21 |  | 7.69 | 6.03 | 5.79 | 6.79 |
| AATAAAGGGTCATCGTAGGCCAGAGTACGCACAG | 6.44 | 3.35 | 2.31 | 7.14 | 6.58 | 3.39 | 5.44 | 3.16 | 4.41 | 1.5 | 1.46 | 5.38 | 5.11 | 1.02 | 5.67 | 3.37 | 5.11 | 4.11 |  |
| CGAACGAGGTCATGAGTTGATAGCAAATGCCGAT | 5.51 | 0.616 | 0.023 | 7.55 | 6.94 | 4.16 | 5.98 | 5.48 | 6.46 | 1.73 | 1.44 | 2.84 | 5.17 | 0.602 | 5.48 | 0.273 | 5.23 | 3.94 |  |
